Data on 16 compounds can be found in PubChem BioAssay (EPA / NIEHS).

Results filed as inconclusive are left out. Activity calls are given as the source filed them. Rule for the calls: active = hit-call score of the fitted dose curve at least 0.9, where 1 is the maximum; inconclusive = response in the unintended direction; inactive = score below 0.9.

The target of experiment [1] is rat Mineralocorticoid Receptor (MR), Nr3c2 (gene 25672) (UniProt P22199). Nature of the experiment: NVS_NR_rMR: NovaScreen (NVS) Nuclear Receptor Binding Assay for rat Mineralocorticoid Receptor (MR) (AID 2283355). Put shortly: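 Primary HTS ran in duplicate at a single 25 uM concentration, with concentration-series follow-up for actives. Receptor source: adrenalectomized rat brain supernatant, cell-free. Radioligand displacement read by scintillation at 24 h, relative to DMSO baseline.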

In experiment [2] the target is Estrogen receptor (Homo sapiens) + Estrogen receptor beta (Homo sapiens) (UniProt P03372+Q92731). Nature of the experiment: OT_ER_ERaERb_1440: Odyssey Thera (OT) 24-hour HEK293T Protein-Complementation Assay for Estrogen Receptor-alpha/-beta Homodimer (AID 2283356).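 Note: heteromer of ER alpha and ER beta binding domains; hits raise reporter fluorescence and both agonists and antagonists give an increase.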 The procedure, abridged:
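Fragment complementation between ER alpha (310-547) and ER beta (263-489) ligand-binding domains in HEK293T cells; signal read 24 h post-dosing by laser scanning cytometer. Gain of fluorescence relative to DMSO fitted.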

For experiment [3], the target named is Estrogen receptor beta (Homo sapiens) (UniProt Q92731). Nature of the experiment: OT_ER_ERbERb_0480: Odyssey Thera (OT) 8-hour HEK293T Protein-Complementation Assay for Estrogen Receptor-beta/-beta Homodimer (AID 2283357).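 Note: active means signal gain over DMSO baseline.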 The procedure, abridged:
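ER-beta LBD homodimer PCA stably expressed in HEK293T; 8 h compound exposure, then formaldehyde fixation and Draq5 staining. Gain in nuclear/cytoplasmic fluorescence intensity versus DMSO vehicle, read on laser scanning cytometer.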

The target of experiment [4] is Glucocorticoid receptor (Homo sapiens) (UniProt P04150). The experiment in a line: NVS_NR_hGR: NovaScreen (NVS) Nuclear Receptor Binding Assay for human Glucocorticoid Receptor (GR) (AID 2283363). The procedure, abridged: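 Compounds first tested in duplicate at 25 uM, actives followed up in concentration series. Binding to extracted GR protein measured as competitive radioligand displacement, filter scintillation read 16 h post-dosing, normalised to DMSO.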

Experiment [5] relates to guinea pig Dopamine Transporter (DAT), gene 100714898. The experiment in a line: NVS_TR_gDAT: NovaScreen (NVS) Transporter Assay for guinea pig Dopamine Transporter (DAT) (AID 2283369).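 Note: active compounds lower bound radioligand signal relative to DMSO.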 Put shortly: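 Radioligand displacement on membranes from guinea pig striatum, 2 h exposure, bound label counted by filtration and scintillation. Tested at 25 uM in duplicate, then actives in concentration series to 50 uM; DMSO as negative control.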

For experiment [6], the target named is human Serotonin Transporter (SERT), SLC6A4 (gene 6532) (UniProt P31645). Nature of the experiment: NVS_TR_hSERT: NovaScreen (NVS) Transporter Assay for human Serotonin Transporter (SERT) (AID 2283372). Put shortly: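 Human platelet membrane preparation; displacement of radioligand from serotonin transporter measured after 1 h by filtration and scintillation counting. Single 25 uM duplicate screen, then concentration series for actives, with DMSO as negative baseline.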

The target in experiment [7] is human Dopamine Transporter (DAT), SLC6A3 (gene 6531) (UniProt Q01959). The experiment in a line: NVS_TR_hDAT: NovaScreen (NVS) Transporter Assay for human Dopamine Transporter (DAT) (AID 2283374).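 Note: activity means loss of bound radioligand signal relative to DMSO.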 The procedure, abridged:
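Duplicate single-point screening at 25 uM preceded concentration-series follow-up of actives. Binding was measured by competitive displacement of a radioligand from DAT protein, filter-counted by scintillation 1 h after dosing. Decrease relative to DMSO taken as activity.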

In experiment [8] the target is mouse Estrogen Receptor alpha (Era), Esr1 (gene 13982) (UniProt P19785). Nature of the experiment: NVS_NR_mERa: NovaScreen (NVS) Nuclear Receptor Binding Assay for mouse Estrogen Receptor alpha (Era) (AID 2283378).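 Note: hit means loss of bound radioligand signal relative to DMSO.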 The procedure, abridged:
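Filter radiodetection of radioligand displacement from extracted receptor protein, measured 18 h post-dose. Single 25 uM concentration in duplicate initially, with concentration-series follow-up. Binding loss fitted relative to DMSO.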

The target of experiment [9] is Androgen Receptor/SRC-1 Co-activator, AR (gene 367) (UniProt P10275). The experiment in a line: OT_AR_ARSRC1_0960: Odyssey Thera (OT) 16-hour HEK293T Protein-Complementation Assay for Androgen Receptor/SRC-1 Co-activator (AID 2283353).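 Note: actives raise the signal above DMSO so potency reflects increased AR and SRC-1 complex.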 Put shortly: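 Sixteen-hour cell assay: Venus halves fused to AR and SRC-1 in HEK293T report binding. Images at 488/635 nm give an N/C ratio in the 488 nm channel over ≥400 cells, analysed as signal increase over DMSO.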

For experiment [10] the target is unchanged. Nature of the experiment: OT_AR_ARSRC1_0480: Odyssey Thera (OT) 8-hour HEK293T Protein-Complementation Assay for Androgen Receptor/SRC-1 Co-activator (AID 2283354).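 Note: hits raise the complementation signal above DMSO so AC50 marks enhancers.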 The procedure, abridged: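 Reconstituted split-Venus YFP signal from AR–SRC-1 interaction, read by imaging 8 h post-dose in stable HEK293T lines. The 488 nm nucleus-to-cytoplasm ratio (≥400 cells/image) was fitted upward against DMSO.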

In experiment [11] the target is Nuclear receptor subfamily 1 group I member 2 (Homo sapiens) (UniProt O75469). The experiment in a line: NVS_NR_hPXR: NovaScreen (NVS) Nuclear Receptor Binding Assay for human Pregnane X Receptor (PXR) (AID 2283365).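 Note: a drop in FRET signal versus DMSO baseline means the compound binds.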 The procedure, abridged:
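Human PXR binding measured by TR-FRET in a cell-free format, 2 h exposure. Single-concentration duplicates at 25 uM preceded concentration-response retests of actives; endpoint fitted positively relative to DMSO, loss of signal indicating binding.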

Experiment [12] addresses guinea pig Sigma Receptor, Non-selective Binding, SIGMAR1 (gene 100135589) (UniProt Q60492). The experiment in a line: NVS_OR_gSIGMA_NonSelective: NovaScreen (NVS) Nuclear Receptor Binding Assay for guinea pig Sigma Receptor, Non-selective Binding (AID 2283367). The procedure, abridged: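 Guinea pig brain membrane sigma sites were labelled with a radioligand, and bound radioactivity was counted after filtration 1 h post-dose. Compounds were screened at 25 uM in duplicate, then retested as concentration series when active.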

The target of experiment [13] is rat Serotonin Transporter (SERT), Slc6a4 (gene 25553) (UniProt P31652). Nature of the experiment: NVS_TR_rSERT: NovaScreen (NVS) Transporter Assay for rat Serotonin Transporter (SERT) (AID 2283375). Put shortly: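 Radioligand binding with competitive displacement on rat forebrain membrane preparations, counted by filtration and scintillation after 1 h. Primary single-point duplicates at 25 uM; active chemicals followed up in concentration-response. DMSO served as baseline.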

Experiment [14] concerns the target Peroxisome proliferator-activated receptor gamma (Homo sapiens) (UniProt P37231). Nature of the experiment: NVS_NR_hPPARg: NovaScreen (NVS) Nuclear Receptor Binding Assay for human Peroxisome Proliferator-activated Receptor gamma (PPARg) (AID 2283370). Put shortly:
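Fluorescence polarization readout of ligand binding to extracted human PPARg, measured at 2 h. Duplicate single-point screen at 25 uM, then concentration-series retesting; activity defined as signal loss versus DMSO.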

The next experiment deals with PGR (gene 5241) (UniProt P06401). The experiment in a line: NVS_NR_hPR: NovaScreen (NVS) Nuclear Receptor Binding Assay for human Progestron Receptor (PR) (AID 2283360).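 Note: active means loss of bound radioligand signal versus DMSO baseline.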 Put shortly: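 Competitive displacement of a labelled radioligand from T47D-derived receptor protein is measured in a cell-free format. Initial testing uses 25 uM in duplicate, with positive and negative controls on every plate.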

In experiment [15] the target is human Norepinephrine Transporter (NET), SLC6A2 (gene 6530) (UniProt P23975). The experiment in a line: NVS_TR_hNET: NovaScreen (NVS) Transporter Assay for human Norepinephrine Transporter (NET) (AID 2283377).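 Note: cell-free membrane protein extracted from CHO cells expressing human NET.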 The procedure, abridged:
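Single-concentration duplicate screen at 25 uM, then concentration-response for actives; displacement of specific radioligand from human NET in CHO membrane extracts, filter-based scintillation detection at 1 h relative to DMSO.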

Experiment [16] addresses Retinoic acid receptor alpha (Homo sapiens) (UniProt P10276). Nature of the experiment: NVS_NR_hRAR_Antagonist: NovaScreen (NVS) Nuclear Receptor Binding Assay for human Retinoic Acid Alpha Receptor Antagonism (RAR) (AID 2283358). The procedure, abridged:
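RARalpha antagonism was read by TR-FRET as loss of binding signal versus DMSO, 2 h after chemical addition, in a biochemical format. Single-concentration duplicates (25 uM) were run first, and actives were retested in concentration series.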

For experiment [17] the target is unchanged. The experiment in a line: NVS_NR_hRARa_Agonist: NovaScreen (NVS) Nuclear Receptor Binding Assay for human Retinoic Acid Alpha Receptor Agonism (RAR) (AID 2283361). The procedure, abridged:
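Agonist-mode TR-FRET binding format using extracted protein, measured at 2 h post-dosing. Initial duplicate single-point screen at 25 uM preceded concentration series for actives; activity was normalized to DMSO baseline.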

Chain of human Norepinephrine Transporter (NET), SLC6A2 (gene 6530) (P23975 whole entry, looked up): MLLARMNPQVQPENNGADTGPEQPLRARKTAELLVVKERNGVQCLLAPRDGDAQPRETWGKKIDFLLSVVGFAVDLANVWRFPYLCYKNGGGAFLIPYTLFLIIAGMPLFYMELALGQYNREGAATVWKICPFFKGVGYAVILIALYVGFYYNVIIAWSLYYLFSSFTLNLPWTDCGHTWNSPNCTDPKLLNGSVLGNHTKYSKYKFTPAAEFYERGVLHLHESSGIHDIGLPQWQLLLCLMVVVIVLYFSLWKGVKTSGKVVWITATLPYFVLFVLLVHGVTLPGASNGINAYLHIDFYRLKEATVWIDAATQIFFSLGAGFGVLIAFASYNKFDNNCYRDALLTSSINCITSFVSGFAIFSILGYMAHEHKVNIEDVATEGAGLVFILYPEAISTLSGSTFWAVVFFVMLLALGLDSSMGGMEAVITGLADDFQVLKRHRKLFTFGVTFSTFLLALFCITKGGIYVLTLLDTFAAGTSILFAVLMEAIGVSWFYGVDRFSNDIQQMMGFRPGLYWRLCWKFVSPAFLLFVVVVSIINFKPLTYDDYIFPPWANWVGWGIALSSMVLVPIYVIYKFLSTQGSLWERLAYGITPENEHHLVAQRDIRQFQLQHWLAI
Chain of Androgen Receptor/SRC-1 Co-activator, AR (gene 367) (P10275 whole entry, looked up, the tested form may be a part): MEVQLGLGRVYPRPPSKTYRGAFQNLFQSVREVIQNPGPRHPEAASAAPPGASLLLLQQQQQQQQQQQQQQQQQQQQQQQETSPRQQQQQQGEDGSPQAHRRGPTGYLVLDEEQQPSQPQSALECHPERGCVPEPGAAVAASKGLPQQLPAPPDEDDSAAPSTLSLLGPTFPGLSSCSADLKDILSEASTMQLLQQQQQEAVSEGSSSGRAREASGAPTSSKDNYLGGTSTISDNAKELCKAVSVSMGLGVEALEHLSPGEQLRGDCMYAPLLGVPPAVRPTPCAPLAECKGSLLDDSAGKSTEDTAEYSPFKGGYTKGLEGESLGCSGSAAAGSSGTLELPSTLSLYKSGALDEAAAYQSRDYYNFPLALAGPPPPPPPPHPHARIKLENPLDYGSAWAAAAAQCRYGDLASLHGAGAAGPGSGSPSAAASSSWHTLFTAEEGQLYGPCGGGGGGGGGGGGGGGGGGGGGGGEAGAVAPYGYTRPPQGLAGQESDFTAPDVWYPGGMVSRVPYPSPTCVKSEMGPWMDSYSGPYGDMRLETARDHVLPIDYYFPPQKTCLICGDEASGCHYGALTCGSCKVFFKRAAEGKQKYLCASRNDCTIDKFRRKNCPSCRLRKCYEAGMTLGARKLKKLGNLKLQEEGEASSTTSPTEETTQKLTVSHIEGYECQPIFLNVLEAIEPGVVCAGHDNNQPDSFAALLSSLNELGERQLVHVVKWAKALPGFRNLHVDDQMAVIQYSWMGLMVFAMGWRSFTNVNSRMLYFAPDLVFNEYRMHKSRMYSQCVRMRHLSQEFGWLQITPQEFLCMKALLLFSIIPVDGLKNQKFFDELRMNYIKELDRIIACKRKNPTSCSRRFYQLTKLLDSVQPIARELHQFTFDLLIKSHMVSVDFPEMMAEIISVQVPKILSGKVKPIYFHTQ
Chain of mouse Estrogen Receptor alpha (Era), Esr1 (gene 13982) (P19785 whole entry, looked up): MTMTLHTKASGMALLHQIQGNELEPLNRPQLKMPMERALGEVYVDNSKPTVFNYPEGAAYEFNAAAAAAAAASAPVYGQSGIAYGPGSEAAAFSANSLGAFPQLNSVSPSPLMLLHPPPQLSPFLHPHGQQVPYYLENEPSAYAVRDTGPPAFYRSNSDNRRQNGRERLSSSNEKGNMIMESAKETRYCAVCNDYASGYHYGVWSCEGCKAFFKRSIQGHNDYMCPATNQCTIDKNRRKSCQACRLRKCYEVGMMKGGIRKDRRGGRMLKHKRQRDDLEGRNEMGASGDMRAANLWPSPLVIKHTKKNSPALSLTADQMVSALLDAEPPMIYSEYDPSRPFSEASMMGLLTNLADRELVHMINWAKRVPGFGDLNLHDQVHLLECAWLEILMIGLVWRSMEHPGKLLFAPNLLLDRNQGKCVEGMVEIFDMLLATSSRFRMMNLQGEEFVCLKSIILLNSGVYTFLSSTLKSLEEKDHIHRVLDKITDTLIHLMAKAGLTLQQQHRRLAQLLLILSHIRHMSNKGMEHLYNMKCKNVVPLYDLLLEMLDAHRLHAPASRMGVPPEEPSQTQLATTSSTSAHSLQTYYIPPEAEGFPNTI
Chain of guinea pig Sigma Receptor, Non-selective Binding, SIGMAR1 (gene 100135589) (Q60492 whole entry, looked up): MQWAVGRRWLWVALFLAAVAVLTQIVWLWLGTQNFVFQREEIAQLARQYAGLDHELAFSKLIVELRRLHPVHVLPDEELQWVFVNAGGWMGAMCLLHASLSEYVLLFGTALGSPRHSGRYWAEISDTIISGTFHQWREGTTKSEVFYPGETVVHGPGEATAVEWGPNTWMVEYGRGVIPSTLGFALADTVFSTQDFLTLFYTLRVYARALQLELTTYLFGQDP
Chain of Estrogen receptor beta (Homo sapiens) (Q92731 whole entry, looked up, the tested form may be a part): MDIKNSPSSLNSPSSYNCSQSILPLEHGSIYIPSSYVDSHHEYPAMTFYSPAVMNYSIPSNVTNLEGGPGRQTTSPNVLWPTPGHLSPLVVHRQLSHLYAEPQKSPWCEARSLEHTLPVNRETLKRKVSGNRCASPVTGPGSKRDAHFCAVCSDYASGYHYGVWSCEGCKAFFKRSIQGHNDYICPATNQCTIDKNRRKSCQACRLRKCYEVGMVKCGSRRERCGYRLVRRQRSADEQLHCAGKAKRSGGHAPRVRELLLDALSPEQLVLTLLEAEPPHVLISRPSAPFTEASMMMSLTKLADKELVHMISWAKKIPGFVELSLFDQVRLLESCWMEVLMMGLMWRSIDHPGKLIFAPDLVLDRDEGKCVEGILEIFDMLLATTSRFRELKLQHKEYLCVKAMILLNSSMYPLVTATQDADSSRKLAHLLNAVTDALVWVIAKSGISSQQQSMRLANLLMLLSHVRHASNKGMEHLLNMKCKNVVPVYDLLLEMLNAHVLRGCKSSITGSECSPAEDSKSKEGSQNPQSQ
Chain of Estrogen receptor (Homo sapiens) + Estrogen receptor beta (Homo sapiens) (P03372 whole entry, looked up, the tested form may be a part): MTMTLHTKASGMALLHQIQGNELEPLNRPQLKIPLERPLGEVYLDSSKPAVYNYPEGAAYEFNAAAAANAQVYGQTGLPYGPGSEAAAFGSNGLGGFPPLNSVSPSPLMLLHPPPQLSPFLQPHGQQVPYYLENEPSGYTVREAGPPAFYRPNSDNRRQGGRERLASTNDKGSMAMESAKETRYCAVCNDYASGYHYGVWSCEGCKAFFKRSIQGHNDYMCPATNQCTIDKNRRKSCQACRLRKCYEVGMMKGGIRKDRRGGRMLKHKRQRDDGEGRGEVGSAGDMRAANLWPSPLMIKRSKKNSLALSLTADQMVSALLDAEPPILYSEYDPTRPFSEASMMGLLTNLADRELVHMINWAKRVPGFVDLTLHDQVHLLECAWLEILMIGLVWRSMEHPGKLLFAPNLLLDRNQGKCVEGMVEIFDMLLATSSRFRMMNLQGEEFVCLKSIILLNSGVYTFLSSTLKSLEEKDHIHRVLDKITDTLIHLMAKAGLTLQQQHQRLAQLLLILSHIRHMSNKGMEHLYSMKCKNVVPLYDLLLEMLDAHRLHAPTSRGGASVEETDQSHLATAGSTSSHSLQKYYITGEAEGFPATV
Chain of Estrogen receptor (Homo sapiens) + Estrogen receptor beta (Homo sapiens) (Q92731 whole entry, looked up, the tested form may be a part): as the sequence (Q92731 whole entry, looked up, the tested form may be a part) above
Chain of Peroxisome proliferator-activated receptor gamma (Homo sapiens) (P37231 whole entry, looked up): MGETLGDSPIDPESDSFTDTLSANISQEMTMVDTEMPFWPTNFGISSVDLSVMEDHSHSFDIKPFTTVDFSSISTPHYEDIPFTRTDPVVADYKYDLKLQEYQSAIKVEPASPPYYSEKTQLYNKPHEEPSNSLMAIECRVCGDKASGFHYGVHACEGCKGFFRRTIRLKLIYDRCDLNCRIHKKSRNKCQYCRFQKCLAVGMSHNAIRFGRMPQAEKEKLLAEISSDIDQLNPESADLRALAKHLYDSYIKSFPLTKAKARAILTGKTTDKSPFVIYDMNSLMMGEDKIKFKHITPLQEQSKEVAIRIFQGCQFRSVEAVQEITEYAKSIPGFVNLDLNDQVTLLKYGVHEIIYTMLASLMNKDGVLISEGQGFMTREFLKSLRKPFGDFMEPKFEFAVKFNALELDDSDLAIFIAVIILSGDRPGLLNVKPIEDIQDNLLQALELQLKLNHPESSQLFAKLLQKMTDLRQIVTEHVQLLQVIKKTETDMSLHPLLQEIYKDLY
Chain of Retinoic acid receptor alpha (Homo sapiens) (P10276 whole entry, looked up): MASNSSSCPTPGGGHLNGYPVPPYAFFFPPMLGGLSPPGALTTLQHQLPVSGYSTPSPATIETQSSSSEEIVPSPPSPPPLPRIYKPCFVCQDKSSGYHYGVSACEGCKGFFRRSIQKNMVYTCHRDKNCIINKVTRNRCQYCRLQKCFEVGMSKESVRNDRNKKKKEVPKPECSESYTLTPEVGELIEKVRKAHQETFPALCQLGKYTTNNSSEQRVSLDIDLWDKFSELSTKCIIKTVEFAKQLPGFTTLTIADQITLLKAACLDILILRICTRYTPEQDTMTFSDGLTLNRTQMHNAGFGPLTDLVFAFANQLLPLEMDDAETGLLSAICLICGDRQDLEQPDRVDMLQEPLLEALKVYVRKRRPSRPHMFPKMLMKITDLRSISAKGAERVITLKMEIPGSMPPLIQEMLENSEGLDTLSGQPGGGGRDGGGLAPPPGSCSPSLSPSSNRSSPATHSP

Regarding `CCOC(=O)CCC(=O)OCC`, the figures for the AC50 in experiment [1] and in experiment [5] were 25 µM (active) and 6.93 µM (active), respectively. Also, the result in experiment [2], in [3], in experiment [4], in experiment [6], in [7] and in experiment [8] was inactive.
For `Cc1nc(-c2ccc3c(c2)CCN(CCC2CCC(NC(=O)/C=C/c4ccc(F)cc4)CC2)CC3)no1` (configuration not stated), the outcome in experiment [9], in experiment [10], in experiment [2], in experiment [3] and in experiment [11] was inactive. Also, the AC50 in [12] was 1.03 µM (active); in experiment [6], 0.068 µM (active); in [13] it was 0.201 µM (active).
Take `CCCCCCCCCCC`: the compound was called inactive in experiment [9], in experiment [2] and in [14].
With `CC(=O)Oc1ccccc1C(=O)O`, the call in [9], in experiment [10], in experiment [2] and in [3] was inactive.
In the case of `CCOc1ccc2c(c1)C(C)=CC(C)(C)N2`, the call in experiment [9], in [10], in [14] and in experiment [15] was inactive. Further, the figures for the AC50 (in the experiment with PGR (gene 5241); in experiment [12]) were 9.2 µM (active) and 16.4 µM (active), respectively.
Consider `CCOC(=O)C(C)(C)Oc1ccc(Cl)cc1`, for which the outcome (in [2]; in experiment [3]; with PGR (gene 5241); in experiment [4]; in [14]; in [7]) was inactive.
For the compound `Cc1ccc(C)c(O)c1C`, the outcome in experiment [9] and in experiment [10] was inactive. Moreover, the AC50 in experiment [7] was 10.3 µM (active).
For `CC(C)(C)c1cc(O)c(C(C)(C)C)cc1O`, the AC50 in experiment [9] was 50 µM (active); in experiment [12], 5.75 µM (active). Also, the compound was classed as inactive in experiment [10], in experiment [2], in experiment [3], in experiment [15] and in experiment [8].
In the case of `CCCCCC(=O)O`, the compound was called inactive in experiment [9], in [2], in experiment [3] and in experiment [13].
Take `Cc1cccc(Nc2cc(Cl)nc(SCC(=O)O)n2)c1C`: the call in [9], in experiment [10], in experiment [2], in [3], in experiment [15] and in experiment [8] was inactive.
Regarding `CCCCCCCC=O`, the outcome (in experiment [2]; in [3]; with PGR (gene 5241)) was inactive.
Consider `Cc1cc(NC(=O)C(=O)O)cc(C)c1Oc1ccc(O)c2c1CCC2`, for which the compound was classed as inactive in experiment [9] and in [10]. The AC50 in the experiment with PGR (gene 5241) was 7.64 µM (active).
Regarding `C1CCC(SSC2CCCCC2)CC1`, the result in experiment [2] was inactive. The AC50 in experiment [3] is 34.1 µM (active).
For `CC1=C(/C=C/C(C)=C/C=C/C(C)=C/CO)C(C)(C)CCC1`, the result in [2], in [3], in experiment [16], in experiment [17], in [14] and in [15] was inactive.
Regarding `CN[C@H]1CC[C@@H](c2ccc(Cl)c(Cl)c2)c2ccc(S(N)(=O)=O)cc21`, the figures for the AC50 in [9] and in experiment [10] were 17.4 µM (active) and 19.9 µM (active), respectively. Also, the outcome (with PGR (gene 5241); in experiment [14]; in experiment [8]) was inactive.
With `O=c1[nH]cc(F)c(=O)[nH]1`, the call in experiment [1], in [2] and in experiment [3] was inactive.

As usually defined, the AC50 is the concentration giving half of the maximal activity seen.
